The values that follow come from paper PMC13083723 (Patterns, 2026).

Each structure is given as a SMILES string. Out of some 5,400 compounds screened, about 190 (3.5%) showed an effect of 50% or more. Shown is part of a subset that was picked to be rich in strong results. Positions of bridges follow the written chain, without caps; N, C: chain ends. Non-standard residues stand in square brackets, D forms with d. Residues, ends and D or L forms follow the SMILES beside them. ξ: configuration not given here. *: point of attachment. Heptanoyl(5-Me) = CCC(C)CCCC(=O)*; ξThr(3R) = C[C@@H](O)C(N)C(=O)O; Dab = NCC[C@H](N)C(=O)O

This assay relates to Vero-E6. The assay is described as follows: primary screen, phospholipidosis by LipidTOX staining; higher = more effect of the substance. Conditions: 10 µM. Put shortly: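 Single-concentration screen at 10 μM, with DMSO 0.1 v/v % and amiodarone 10 μM as controls. Read-out is LipidTOX Red phospholipid staining, which tolerates aldehyde fixation, in Vero-E6 cells.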
For `CC1(C)[C@@H]2C[C@H]1[C@@](C)(O)[C@@H](O)C2`, the result_ITMP is on record as -2.34%.

As to `COc1ccc(OCC2c3cc(OC)c(OC)cc3CCN2C(=O)c2cccc(Cl)c2)cc1` (stereo not drawn), the result_ITMP was found to be -4.92%.

For the compound `O=C(C1CCCCC1)N1CC(=O)N2CCc3ccccc3C2C1` (stereo not drawn), the result_ITMP was found to be -5.83%.

For the compound `COC(=O)C1=C(C)NC(C)=C(C(=O)O[C@H]2CCN(Cc3ccccc3)C2)[C@H]1c1cccc([N+](=O)[O-])c1`, the result_ITMP stood at 21.2%.

On to `CN1CCCC(n2nc(Cc3ccc(Cl)cc3)c3ccccc3c2=O)CC1` (stereo not drawn), for which the result_ITMP is recorded as 57.2%.

Regarding `O=C(O[C@H]1C[C@H]2CC[C@@H](C1)[N+]21CCCC1)C(O)(c1ccccc1)c1ccccc1`, the result_ITMP was determined as -3.78%.

As to `CCN(CC)CCCCNc1ncc2cc(-c3cc(OC)cc(OC)c3)c(NC(=O)NC(C)(C)C)nc2n1`, the result_ITMP turned out to be 90.1%.

As for `Cc1cc2c(cc1CC(=O)c1sccc1S(=O)(=O)[N-]c1onc(C)c1Cl)OCO2`, the result_ITMP is given as -1.86%.

`Cc1ccc(Sc2ccccc2N2CCNCC2)c(C)c1`: the result_ITMP came to 57.3%.

As for `CCNC(=O)c1noc(-c2cc(C(C)C)c(O)cc2O)c1-c1ccc(CN2CCOCC2)cc1`, the result_ITMP was found to be -0.23%.

For the compound `CCC(C)CCCC(=O)N[C@@H](CCN)C(=O)N[C@H](C(=O)N[C@@H](CCN)C(=O)N[C@H]1CCNC(=O)[C@H]([C@@H](C)O)NC(=O)[C@H](CCN)NC(=O)[C@H](CCN)NC(=O)[C@H](CC(C)C)NC(=O)[C@@H](CC(C)C)NC(=O)[C@H](CCN)NC1=O)[C@@H](C)O` (stereo partly drawn) [R4A_0005175_001 / SPE_A36456202] ({Heptanoyl(5-Me)}-[Dab]T[Dab][Dab][Dab][dL]L[Dab][Dab]T; lactam 4-C), the result_ITMP was -0.45%.

On to `C[C@@H]1NC(=O)[C@@H]2CCCN2C(=O)[C@H](CC(N)=O)NC(=O)[C@@H]2CSSC[C@H](N)C(=O)N[C@H]3CSSC[C@H](NC1=O)C(=O)NC([C@@H](C)O)C(=O)NCC(=O)N[C@H](C(=O)N[C@@H](Cc1ccc(O)cc1)C(=O)O)CSSC[C@H](NC(=O)[C@H](Cc1ccc(O)cc1)NC(=O)[C@H](CCC(=O)O)NC3=O)C(=O)N2` (stereo partly drawn) (H-CCEYCCNPAC[ξThr(3R)]GCY-OH; disulfide 1-6, 2-10, 5-13), for which the result_ITMP was -6.32%.

Consider `Cn1cc(-c2ccc3ncc(Cc4ccc5ncccc5c4)n3n2)cn1`, for which the result_ITMP is 3.96%.

For `O=C(O)CC/C=C\C[C@@H]1CO[C@H](c2ccccc2Cl)O[C@@H]1c1ccccc1O` (racemic), the result_ITMP was -1.11%.

In the case of `CC(C)(C)C(=O)Oc1ccc(S(=O)(=O)Nc2ccccc2C(=O)NCC(=O)[O-])cc1`, the result_ITMP was determined as -1.15%.

For the compound `CNCCC(Oc1ccccc1OC)c1ccccc1` (stereo not drawn), the result_ITMP came to 13%.

`CCN(CCO)CCCC(C)Nc1ccnc2cc(Cl)ccc12` (stereo not drawn): the result_ITMP is given as 1.54%.

`C[C@@H](NCCCc1cccc(C(F)(F)F)c1)c1cccc2ccccc12`: the result_ITMP was found to be 61.8%.

With `O=C([O-])CN(CCN(CC(=O)[O-])CC(=O)O)CCN(CC(=O)[O-])CC(=O)O`, the result_ITMP came to 0.03%.

In the case of `Cc1nc2ccc(Oc3ccc(F)cc3)cc2c(=O)n1C[C@H]1CCCN(C(C)C)C1`, the result_ITMP is on record as 56.3%.

For `COc1cccc(C(=O)CCN[C@@H](C)[C@H](O)c2ccccc2)c1`, the result_ITMP was 1.52%.

For `CN(C)CCC(c1ccc(Cl)cc1)c1ccccn1` (stereo not drawn) [R4A_0004036_001 / SPE_A04553218], the result_ITMP stood at 16%.

Turning to `Clc1ccc(N2CCN(Cc3c[nH]c4ncccc34)CC2)cc1`, the result_ITMP worked out at 1.68%.

For the compound `C(=C\c1ccccc1)/CN1CCN(CCOC(c2ccccc2)c2ccccc2)CC1`, the result_ITMP is 7.08%.

For the compound `CC(C)(C)c1ccc(-c2nc3cccc(N4CCN(Cc5ccc6nccnc6c5)CC4)c3[nH]2)cc1`, the result_ITMP is reported as 5.05%.

In the case of `CC(=O)NCC(=O)N1[C@@H]2CC[C@H]1c1ccc(Nc3ncc(C(F)(F)F)c(NC4CCC4)n3)cc12`, the result_ITMP amounted to 2.85%.

Turning to `Cc1cc(C)cc(NC(=O)Cc2ccc(OC(C)(C)C(=O)[O-])cc2)c1`, the result_ITMP is recorded as 9.78%.

In the case of `CN(C(=O)Cc1ccccc1)C(CN1CCCC1)c1ccccc1` (stereo not drawn), the result_ITMP came to 6.1%.

Turning to `CCN(CC)CCOC(=O)C(c1ccccc1)c1ccccc1`, the result_ITMP came out at 3.73%.

Take `O=S(=O)([O-])CCS`: the result_ITMP is reported as -2.99%.

As to `Nc1ncnc2c1c(-c1cccc(OCc3ccccc3)c1)cn2[C@H]1C[C@@H](CN2CCC2)C1`, the result_ITMP turned out to be 69.4%.

In the case of `CC1(C)[C@@H]2CC[C@@]1(C)C(=O)C2` [R4A_0000828_001 / SPE_K10034334], the result_ITMP is listed as -2.3%.

As to `CC(C)Oc1ccc(-c2nc(-c3cccc4c3CC[C@@H]4NCCO)no2)cc1C#N`, the result_ITMP was 39.4%.

`COc1ccc(NS(=O)(=O)c2ccc(I)cc2)cc1N1CCN(C)CC1`: the result_ITMP was found to be 16.4%.

On to `CN1CCCC(CC2c3ccccc3Sc3ccccc32)C1` (stereo not drawn), for which the result_ITMP is listed as 74.2%.

As for `C[C@H]1[C@H](C)CC[C@]2(C(=O)O)CC[C@]3(C)C(=CC[C@@H]4[C@@]5(C)CC[C@H](O)C(C)(C)[C@@H]5CC[C@]43C)[C@H]12`, the result_ITMP is listed as -0.84%.

Turning to `CC[C@@H]1C(=O)N(C)c2cnc(Nc3ccc(C(=O)NC4CCN(C)CC4)cc3OC)nc2N1C1CCCC1`, the result_ITMP is 66.8%.

With `O=C(/C=C/c1c(C(=O)[O-])[nH]c2cc(Cl)cc(Cl)c12)Nc1ccccc1`, the result_ITMP is 0.43%.

Turning to `Nc1ncnc2c1c(-c1cccc(OCc3ccccc3)c1)cn2C1CC(CN2CCCC2)C1` (stereo in doubt), the result_ITMP is reported as 41.5%.

In the case of `CCCC[C@H](NC(C)=O)C(=O)N[C@H]1CC(=O)NCCCC[C@@H](C(=O)O)NC(=O)[C@H](Cc2c[nH]c3ccccc23)NC(=O)[C@H](CCCNC(=N)N)NC(=O)[C@@H](Cc2ccccc2)NC(=O)[C@H](Cc2cnc[nH]2)NC1=O`, the result_ITMP worked out at -3.41%.

For `O=C(O)CCc1ccc(NCc2cccc(Oc3ccccc3)c2)cc1`, the result_ITMP stood at -4.86%.

As for `CN1CCC(=C2c3ccccc3C=Cc3ccccc32)CC1`, the result_ITMP amounted to 77.3%.

On to `O=C([O-])[C@H](O)[C@@H](O)[C@H](O)[C@H](O)CO`, for which the result_ITMP was -4.67%.
